# In PubChem BioAssay:
# The list shows a part of the results. Records with an inconclusive call do not appear. The source made the active and inactive calls.
# How the values were obtained:
# [1] = molecular target: Solute carrier family 12 member 5 (Homo sapiens) (UniProt Q9H2X9); experiment: retest of KCC2 transport modulators without sodium – cell-based, HEK293 KCC2, thallium flux, secondary assay, confirmation (AID 1713); settings: FluoZin2 fluorescence, at 10 µM, stronger effect = higher value
# PubChem AID 1714 = settings: HEK293-KCC2 + bumetanide/ouabain, thallium flux FluoZin2; at 10 µM; stronger effect = higher value
# [2] = compound effects on native HEK Tl+ uptake – HEK cells, counterscreen 1, counter-screen for KCC2 modulator project, confirmation (AID 1716;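 active means thallium flux rate significantly above the same plate's solvent-only control wells, beyond their mean plus 3 SD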); settings: HEK293 parental cells, thallium flux FluoZin2, ouabain; at 10 µM; baseline-ratio fluorescence slope, 10–20 s after thallium
# [3] = molecular target: Solute carrier family 12 member 5 (Homo sapiens) (UniProt Q9H2X9); experiment: modulation of KCC2 thallium flux in HEK cells – cell-based, ouabain, retest, confirmation (AID 1717;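 active means thallium flux slope beyond 3 SD from same-plate DMSO control mean in most replicates, usually higher, sometimes lower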;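 further: slope of initial-normalized fluorescence between seconds 10 and 20 after thallium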); settings: HEK293-KCC2, thallium flux FluoZin2 fluorescence, at 10 µM, bidirectional: low = inhibitor, high = activator
# [4] = native HEK Tl+ uptake effects, second counter-screen – HEK cells, counterscreen 2, counter-screen for KCC2 modulator project, confirmation (AID 1718;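 active means thallium flux slope above the same plate's solvent-control mean plus 3 SD in both duplicate wells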;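 further: run without ouabain in cells lacking the KCC2 cotransporter; slope of fluorescence scaled to its starting value between 10 and 20 s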); settings: HEK293 parental, thallium flux FluoZin-2 fluorescence slope; at 10 µM
# [5] = inhibitors of TNFa-induced NFkB p65 translocation, primary screen, imaging, HUVEC, MLSMR starter and 10KST1 sets (AID 438;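 active means inhibition above 20% together with a positive visual image hit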;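 further: compound added about 3h40 before a 20 min TNFalpha stimulation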;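 on inhibition: signal is the nuclear over cytoplasmic p65 intensity ratio per well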); settings: HUVEC TNFa-induced p65 nuclear translocation; cell count: measured here: nuclei count (cytotoxicity indicator), at 2.08 µM; inhibition: at 2 µM, stronger effect = higher value, 0% TNFa-plus-vehicle, 100% no-TNFa wells
# [6] = reduction of polyQ htt aggregates in cells – imaging, exon1htt(103Q)mCFP cells, high-content imaging, primary screen (AID 483;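 active means visual image review flags a hit and inhibition of aggregation exceeds 20%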;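 further: compound exposure lasted 3 days before fixation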;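 on nuclei count: percent of the per-plate median nuclei count of sample wells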); settings: exon1htt(103Q)mCFP cell line, aggregate imaging, at 2 µM; inhibition of aggregation: stronger effect = higher value; nuclei count: measured here: cell count, toxicity
# [7] = endothelial E-selectin expression blockers – imaging, HUVEC, immunofluorescence, MLSMR starter and 10KST1 sets, primary screen (AID 487;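 active means visually confirmed hit in the image check and inhibition above 20%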;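 on inhibition: signal is fraction of cell area covered by stained E-selectin grains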;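 on nuclei count: 100% = median nuclei count of all wells on the same plate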); settings: HUVEC TNFalpha-induced E-selectin immunofluorescence imaging, at 2 µM; inhibition: stronger effect = higher value; nuclei count: measured here: cell number, toxicity
# [8] = molecular target: Voltage-gated potassium channel subunit beta-2 (Rattus norvegicus) (UniProt P62483); experiment: inhibitors of rat Kvbeta2 reductase activity – biochemical, NADPH fluorescence, primary screen (AID 622;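 active means fluorescence slope higher than the sample average by over 3 SD, cut at about -0.22 in these data, passing the limit was not always enough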;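 further: slope of raw intensity against log time taken from 70 to 1610 s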); settings: recombinant KvBeta, 4-cyanobenzaldehyde reduction, at 10 µM, stronger effect = higher value
# [9] = molecular target: Voltage-gated potassium channel subunit beta-2 (Rattus norvegicus) (UniProt P62483); experiment: enhancers of rat Kvbeta2 NADPH turnover – biochemical, NADPH fluorescence, primary screen (AID 623;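 active means NADPH fluorescence slope more negative than the mean of all samples by about 3 SD, 99.7% confidence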;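 further: fluorescence intensity change per second fitted from 20 to 320 s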); settings: Recombinant KvBeta, NADPH fluorescence decrease slope, 10 min; at 10 µM; stronger effect = lower value
# [10] = molecular target: Alpha-2C adrenergic receptor (Homo sapiens) (UniProt P18825); experiment: compounds altering alpha2C-coupled GIRK flux – cell-based, HEK293 alpha2C/GIRK1/2, thallium flux, primary screen (AID 624;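 active means fluorescence slope after compound addition differing from the mean of all screened samples at 99.7% confidence, in either direction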;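 further: slope of fluorescence ratio to pre-addition baseline per second over 15 to 24 s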); settings: thallium flux BTC fluorescence, at 10 µM, actives lie on both sides
# [11] = molecular target: Solute carrier family 12 member 5 (Homo sapiens) (UniProt Q9H2X9); experiment: retest of KCC2 transport modulation, ouabain-free – cell-based, HEK293 KCC2, thallium flux, FluoZin2, secondary assay 2, confirmation (AID 1715;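 active means thallium flux slope more than 3 SD above or below the plate's solvent-only control mean, mostly below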;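 further: raw slope with 0.1% DMSO as baseline and bumetanide as block control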); settings: HEK293-KCC2, thallium flux FluoZin2 fluorescence; at 10 µM; actives lie on both sides; F/F0 rise rate, 10–20 s post-thallium
# [12] = blockers of RIG-like receptor reporter activation – cell-based, Sendai virus stimulus, luciferase, 10K MLSCN set, TLR/RLR signaling modifier project, primary screen (AID 602276;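 active means inhibition at or above 50% at 10 µM; inactive means inhibition below 50%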;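 further: firefly luciferase from ISG56 promoter only with Renilla not read in this screen; 0% = Sendai virus plus DMSO and 100% = medium plus DMSO without virus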); settings: HEK293 RL24 IRF3 luciferase reporter, at 10 µM, stronger effect = higher value
# [13] = TLR3 IRF3 reporter activation blockers – cell-based, poly I:C stimulus, luciferase, 10K MLSCN set, primary screen (AID 602277;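 active means inhibition of the reporter signal at or above 50%; inactive means inhibition below 50%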); settings: HEK293-TLR3 RL24 IRF3 luciferase reporter, at 10 µM, stronger effect = higher value
# Solute carrier family 12 member 5 (Homo sapiens), sequence (Q9H2X9 whole entry, looked up): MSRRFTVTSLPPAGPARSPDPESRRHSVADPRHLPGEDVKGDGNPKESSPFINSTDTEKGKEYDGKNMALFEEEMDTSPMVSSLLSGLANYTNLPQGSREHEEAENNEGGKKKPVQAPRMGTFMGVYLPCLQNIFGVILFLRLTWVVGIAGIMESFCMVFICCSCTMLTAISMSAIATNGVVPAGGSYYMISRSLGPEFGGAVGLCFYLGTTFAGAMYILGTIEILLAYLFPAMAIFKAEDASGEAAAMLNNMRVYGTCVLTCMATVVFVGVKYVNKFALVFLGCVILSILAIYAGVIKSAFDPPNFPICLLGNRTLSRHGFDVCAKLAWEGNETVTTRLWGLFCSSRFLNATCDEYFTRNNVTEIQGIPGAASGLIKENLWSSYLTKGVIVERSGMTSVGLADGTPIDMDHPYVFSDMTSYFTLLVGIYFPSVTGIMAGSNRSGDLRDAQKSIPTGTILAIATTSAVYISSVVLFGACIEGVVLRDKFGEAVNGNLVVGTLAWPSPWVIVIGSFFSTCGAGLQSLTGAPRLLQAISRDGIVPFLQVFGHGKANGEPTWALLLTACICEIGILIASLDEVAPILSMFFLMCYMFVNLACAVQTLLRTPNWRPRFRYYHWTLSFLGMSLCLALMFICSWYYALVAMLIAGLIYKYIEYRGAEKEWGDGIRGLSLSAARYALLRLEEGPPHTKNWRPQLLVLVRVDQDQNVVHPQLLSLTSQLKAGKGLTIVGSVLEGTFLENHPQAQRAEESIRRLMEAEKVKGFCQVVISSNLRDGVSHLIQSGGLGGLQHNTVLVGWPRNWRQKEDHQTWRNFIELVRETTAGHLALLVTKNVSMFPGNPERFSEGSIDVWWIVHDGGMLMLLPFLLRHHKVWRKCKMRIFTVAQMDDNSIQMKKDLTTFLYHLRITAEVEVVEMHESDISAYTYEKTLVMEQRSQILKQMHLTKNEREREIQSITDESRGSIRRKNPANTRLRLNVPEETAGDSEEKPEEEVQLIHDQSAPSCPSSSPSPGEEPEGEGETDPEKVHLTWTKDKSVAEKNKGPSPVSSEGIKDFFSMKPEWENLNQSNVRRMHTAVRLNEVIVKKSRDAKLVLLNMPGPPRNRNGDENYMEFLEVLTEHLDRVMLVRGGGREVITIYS
# Voltage-gated potassium channel subunit beta-2 (Rattus norvegicus), sequence (P62483 whole entry, looked up): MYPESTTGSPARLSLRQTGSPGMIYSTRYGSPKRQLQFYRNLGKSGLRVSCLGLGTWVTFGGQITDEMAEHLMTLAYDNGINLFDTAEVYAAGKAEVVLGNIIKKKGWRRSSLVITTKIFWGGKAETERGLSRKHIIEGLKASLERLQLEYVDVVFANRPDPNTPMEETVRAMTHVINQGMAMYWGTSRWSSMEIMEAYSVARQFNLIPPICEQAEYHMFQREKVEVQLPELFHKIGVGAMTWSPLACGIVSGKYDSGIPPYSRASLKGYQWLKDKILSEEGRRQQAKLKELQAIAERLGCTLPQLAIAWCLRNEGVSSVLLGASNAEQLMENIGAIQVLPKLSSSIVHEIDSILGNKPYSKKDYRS
# Alpha-2C adrenergic receptor (Homo sapiens), sequence (P18825 whole entry, looked up): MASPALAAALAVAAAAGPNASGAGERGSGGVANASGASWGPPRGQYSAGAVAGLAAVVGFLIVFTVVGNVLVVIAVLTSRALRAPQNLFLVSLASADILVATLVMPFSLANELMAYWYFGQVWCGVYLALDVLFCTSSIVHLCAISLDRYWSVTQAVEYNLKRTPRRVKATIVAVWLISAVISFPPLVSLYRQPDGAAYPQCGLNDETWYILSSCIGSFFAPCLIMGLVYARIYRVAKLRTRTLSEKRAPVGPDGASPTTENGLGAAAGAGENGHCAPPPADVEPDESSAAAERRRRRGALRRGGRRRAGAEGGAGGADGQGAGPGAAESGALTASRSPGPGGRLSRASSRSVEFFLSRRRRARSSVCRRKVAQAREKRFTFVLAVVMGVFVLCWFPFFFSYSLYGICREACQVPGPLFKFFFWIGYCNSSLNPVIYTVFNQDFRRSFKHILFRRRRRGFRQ
compound,measurement,setting,value
COc1ccc(Cl)cc1C(=O)NNC(=S)NC(=O)/C=C/c1ccco1,normalised thallium flux (F/F0 slope),[1],0.0165 (inactive)
same,normalized thallium flux,PubChem AID 1714,0.0479 (active)
same,thallium flux rate (normalised fluorescence),[2],0.0367 (active)
same,"raw Tl+ flux slope (below DMSO = inhibition, above = activation)",[3],0.0379 (active)
same,thallium flux slope,[4],0.0335 (active)
O=C(C1CCN(c2nnc(-n3cccc3)s2)CC1)N1CCc2ccccc2C1,cell count,[5],479
same,inhibition,[5],-5% (inactive)
same,inhibition of aggregation,[6],-15.5% (inactive)
same,nuclei count,[6],65.3%
same,inhibition,[7],-9.9% (inactive)
same,nuclei count,[7],104%
same,fluorescence slope,[8],-0.605 (inactive)
same,NADPH fluorescence slope,[9],-3.9e-05 (inactive)
same,slope,[10],0.00552 (inactive)
same,normalised thallium flux (F/F0 slope),[1],0.00728 (inactive)
same,normalized thallium flux,PubChem AID 1714,0.00506 (inactive)
same,normalized thallium flux,[11],0.0245 (active)
same,thallium flux rate (normalised fluorescence),[2],0.00773 (inactive)
same,thallium flux slope,[4],0.0107 (inactive)
same,inhibition,[12],0.226% (inactive)
same,inhibition,[13],24.9% (inactive)
O=C(Nc1ccc2oc(-c3ccccc3F)nc2c1)c1ccco1,normalised thallium flux (F/F0 slope),[1],0.0157 (inactive)
same,normalized thallium flux,PubChem AID 1714,0.00477 (inactive)
same,thallium flux rate (normalised fluorescence),[2],0.00696 (inactive)
same,"raw Tl+ flux slope (below DMSO = inhibition, above = activation)",[3],0.0137 (inactive)
same,thallium flux slope,[4],0.00945 (inactive)
CCCCC(CC)CNC(=O)C(=O)C1C(=O)Nc2ccccc21 (stereo not drawn),normalised thallium flux (F/F0 slope),[1],0.0112 (inactive)
same,normalized thallium flux,PubChem AID 1714,0.0356 (active)
same,normalized thallium flux,[11],0.0322 (inactive)
same,"raw Tl+ flux slope (below DMSO = inhibition, above = activation)",[3],0.0309 (active)
same,thallium flux slope,[4],0.0126 (inactive)
O=S(=O)(c1cccc(S(=O)(=O)N2CCC(n3nnc4ccccc43)CC2)c1)N1CCCCC1,normalised thallium flux (F/F0 slope),[1],0.00996 (inactive)
same,normalized thallium flux,PubChem AID 1714,0.00678 (inactive)
same,thallium flux rate (normalised fluorescence),[2],0.00751 (inactive)
same,"raw Tl+ flux slope (below DMSO = inhibition, above = activation)",[3],0.0174 (active)
COc1cccc2sc(Nc3nc(C)c(C(C)=O)s3)nc12,normalised thallium flux (F/F0 slope),[1],0.00922 (inactive)
same,normalized thallium flux,PubChem AID 1714,0.0124 (active)
same,normalized thallium flux,[11],0.0359 (inactive)
same,"raw Tl+ flux slope (below DMSO = inhibition, above = activation)",[3],0.0215 (inactive)
same,thallium flux slope,[4],0.0124 (inactive)
Oc1c(Cl)cc(Cl)c(Cl)c1Cc1c(O)c(Cl)cc(Cl)c1Cl,normalised thallium flux (F/F0 slope),[1],0.0104 (inactive)
same,normalized thallium flux,PubChem AID 1714,0.0366 (active)
same,normalized thallium flux,[11],0.0364 (inactive)
same,thallium flux slope,[4],0.0102 (inactive)
CC1Cc2ccccc2N1C(=O)CSc1nc2ccccc2o1 (stereo not drawn),normalised thallium flux (F/F0 slope),[1],0.00599 (inactive)
same,normalized thallium flux,PubChem AID 1714,0.0054 (inactive)
same,"raw Tl+ flux slope (below DMSO = inhibition, above = activation)",[3],0.0143 (active)
same,thallium flux slope,[4],0.00901 (inactive)
CS(=O)(=O)N(CC(=O)N1CCN(c2ccc(F)cc2)CC1)C1CCCCC1,normalised thallium flux (F/F0 slope),[1],0.00629 (inactive)
same,normalized thallium flux,PubChem AID 1714,0.00489 (inactive)
same,thallium flux rate (normalised fluorescence),[2],0.00762 (inactive)
same,"raw Tl+ flux slope (below DMSO = inhibition, above = activation)",[3],0.0176 (active)
same,thallium flux slope,[4],0.0102 (inactive)
COc1ccccc1N1CCN(C(=O)CSc2ncnc3c2cnn3-c2ccc(C)c(C)c2)CC1,normalised thallium flux (F/F0 slope),[1],0.00591 (inactive)
same,normalized thallium flux,PubChem AID 1714,0.00504 (inactive)
same,normalized thallium flux,[11],0.029 (inactive)
same,"raw Tl+ flux slope (below DMSO = inhibition, above = activation)",[3],0.0176 (inactive)
same,thallium flux slope,[4],0.0103 (inactive)
